Results taken from the supplement of paper PMC10849652.
Of roughly 8,800 targets only a part is listed; those with a hit were picked by preference. About 0.5% of all pairs of compound and target were hits.

Tests used:
Assay in all cases: log2 fold change, soluble protein after heating vs DMSO (PISA); higher = thermal stabilisation; K562 lysate, 10 uM; active = over 0.2 and 3.5 SD of the protein, either way, in both replicates (recomputed)
[1] = compound: C1=CC=C(C=C1)[C@H](COC2=CC3=C(C=C2)NC(=O)N3)NC(=O)C4=CC=CN(C4=O)CC5=CC(=C(C=C5)F)F
Procedure, shortened: (§1)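 Soluble protein was defined as the supernatant remaining after 21,000xg for 90 min, following pooling of heated aliquots and adjustment to 0.5% NP-40 at 4°C. Before that, crude K562 extract at 1 mg/mL protein in PBS pH 7.4 with 1 mM MgCl2 was treated with 10 μM compound for 30 min and heated for 3 min across 48°C-58°C. Quantification used TMTpro 16plex LC-MS/MS with channel sums equalised, and values are log-two fold changes in thermal stability relative to solvent controls from duplicates.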

[2] = compound: CC1=C(SC2=C1C(=N[C@H](C3=NN=C(N32)C)CC(=O)N)C4=CC=C(C=C4)Cl)C
Procedure, shortened: as §1

[3] = compound: CC1=C2C(=CC=C1)N=C(N(C2=O)C3=CC=CC=C3C)CN4C=NC5=C(N=CN=C54)N
Procedure, shortened: as §1

[4] = compound: Cc1sc2c(c1C)C(c1ccc(Cl)cc1)=N[C@@H](CC(=O)OC(C)(C)C)c1nnc(C)n1-2
Procedure, shortened: as §1

[5] = compound: c1ccc([C@@H]2C[C@H]2NC2CCNCC2)cc1
Procedure, shortened: as §1

Measured: log2 fold change

ERLIN2 (UniProt O94905)
UniProt O94905, sequence (O94905 whole entry, looked up): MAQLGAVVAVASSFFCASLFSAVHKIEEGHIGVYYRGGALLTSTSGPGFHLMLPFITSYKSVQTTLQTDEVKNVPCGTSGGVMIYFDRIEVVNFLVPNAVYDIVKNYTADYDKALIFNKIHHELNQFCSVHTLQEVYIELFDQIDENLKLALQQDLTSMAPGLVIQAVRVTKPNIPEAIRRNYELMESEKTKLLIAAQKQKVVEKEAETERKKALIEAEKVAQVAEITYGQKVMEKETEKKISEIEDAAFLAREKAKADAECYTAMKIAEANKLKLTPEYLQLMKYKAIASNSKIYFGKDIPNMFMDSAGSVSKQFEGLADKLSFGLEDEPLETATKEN
inactive: [1] 0.009 | [2] -0.007 | [3] 0.016 | [4] -0.126 | [5] 0.143

EXO5 (UniProt Q9H790)
inactive: [1] 0.033 | [2] -0.179

GGA2 (UniProt Q9UJY4)
inactive: [1] -0.055 | [2] 0.011 | [3] -0.085 | [4] 0.062 | [5] 0.032

FBXO9 (UniProt Q9UK97)
inactive: [1] -0.07 | [2] -0.112 | [3] -0.002 | [4] 0.089 | [5] 0.095

DUS3L (UniProt Q96G46)
UniProt Q96G46, sequence (Q96G46 whole entry, looked up): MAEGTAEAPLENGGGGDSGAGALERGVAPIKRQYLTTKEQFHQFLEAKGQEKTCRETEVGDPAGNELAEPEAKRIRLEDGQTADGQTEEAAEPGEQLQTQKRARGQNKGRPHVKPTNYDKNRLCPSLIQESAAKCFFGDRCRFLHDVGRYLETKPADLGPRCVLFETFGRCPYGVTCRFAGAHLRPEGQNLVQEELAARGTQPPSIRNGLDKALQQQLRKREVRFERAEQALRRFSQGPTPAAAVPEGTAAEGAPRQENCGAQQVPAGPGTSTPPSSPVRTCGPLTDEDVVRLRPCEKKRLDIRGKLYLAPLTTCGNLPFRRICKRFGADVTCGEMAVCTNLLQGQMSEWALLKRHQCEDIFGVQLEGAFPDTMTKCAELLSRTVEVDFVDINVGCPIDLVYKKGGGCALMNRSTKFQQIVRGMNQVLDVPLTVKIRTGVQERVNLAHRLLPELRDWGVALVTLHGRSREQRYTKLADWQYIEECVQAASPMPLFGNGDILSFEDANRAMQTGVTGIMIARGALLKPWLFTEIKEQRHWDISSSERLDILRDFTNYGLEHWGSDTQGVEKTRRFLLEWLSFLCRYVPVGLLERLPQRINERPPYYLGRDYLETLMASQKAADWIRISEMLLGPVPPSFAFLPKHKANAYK
inactive: [1] 0.084 | [2] -0.001 | [3] 0.005 | [4] -0.001 | [5] 0.098

GATAD2A isoform 3 (UniProt Q86YP4)
UniProt Q86YP4, sequence (Q86YP4 whole entry, looked up): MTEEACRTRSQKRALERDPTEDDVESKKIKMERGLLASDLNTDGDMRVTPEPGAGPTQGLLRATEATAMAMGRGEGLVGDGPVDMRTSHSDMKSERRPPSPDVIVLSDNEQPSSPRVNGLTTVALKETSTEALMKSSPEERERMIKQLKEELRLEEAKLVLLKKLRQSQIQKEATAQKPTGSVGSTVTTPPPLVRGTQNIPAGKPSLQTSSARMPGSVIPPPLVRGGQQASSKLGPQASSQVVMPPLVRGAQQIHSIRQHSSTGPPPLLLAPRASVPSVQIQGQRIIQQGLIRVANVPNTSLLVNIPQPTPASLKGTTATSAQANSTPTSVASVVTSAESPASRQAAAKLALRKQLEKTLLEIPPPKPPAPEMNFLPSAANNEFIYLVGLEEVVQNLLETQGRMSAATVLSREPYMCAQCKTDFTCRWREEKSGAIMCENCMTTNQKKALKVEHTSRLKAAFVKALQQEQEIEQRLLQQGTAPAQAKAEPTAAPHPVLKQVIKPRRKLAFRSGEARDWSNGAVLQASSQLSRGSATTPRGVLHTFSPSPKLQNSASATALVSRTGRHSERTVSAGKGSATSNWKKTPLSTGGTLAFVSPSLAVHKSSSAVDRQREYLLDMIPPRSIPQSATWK
inactive: [1] -0.01 | [2] -0.006 | [3] 0.032 | [4] -0.015 | [5] 0.036

EXTL2 (UniProt Q9UBQ6)
UniProt Q9UBQ6, sequence (Q9UBQ6 whole entry, looked up): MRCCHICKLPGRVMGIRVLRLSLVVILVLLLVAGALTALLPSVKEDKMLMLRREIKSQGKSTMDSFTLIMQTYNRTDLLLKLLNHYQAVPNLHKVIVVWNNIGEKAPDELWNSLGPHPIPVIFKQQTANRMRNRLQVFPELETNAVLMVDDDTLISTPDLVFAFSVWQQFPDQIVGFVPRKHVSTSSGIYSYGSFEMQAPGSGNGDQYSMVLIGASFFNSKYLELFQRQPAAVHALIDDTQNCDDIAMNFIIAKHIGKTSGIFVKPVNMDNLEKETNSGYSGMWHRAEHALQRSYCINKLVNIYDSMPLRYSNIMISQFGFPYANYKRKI
inactive: [1] 0.208 | [2] 0.235 | [3] -0.059 | [4] -0.185 | [5] 0.028

GABPB1 (UniProt Q06547)
inactive: [1] 0.044 | [2] -0.013 | [3] -0.04 | [4] -0.001 | [5] 0.132

G6PD isoform 2 (UniProt P11413)
inactive: [1] 0.023 | [2] -0.002 | [3] 0.011 | [4] 0.053 | [5] 0.075

FTSJ1 (UniProt Q9UET6)
inactive: [1] 0.016 | [2] 0.013 | [3] -0.025 | [4] -0.005 | [5] 0.048

FTSJ3 (UniProt Q8IY81)
UniProt Q8IY81, sequence (Q8IY81 whole entry, looked up): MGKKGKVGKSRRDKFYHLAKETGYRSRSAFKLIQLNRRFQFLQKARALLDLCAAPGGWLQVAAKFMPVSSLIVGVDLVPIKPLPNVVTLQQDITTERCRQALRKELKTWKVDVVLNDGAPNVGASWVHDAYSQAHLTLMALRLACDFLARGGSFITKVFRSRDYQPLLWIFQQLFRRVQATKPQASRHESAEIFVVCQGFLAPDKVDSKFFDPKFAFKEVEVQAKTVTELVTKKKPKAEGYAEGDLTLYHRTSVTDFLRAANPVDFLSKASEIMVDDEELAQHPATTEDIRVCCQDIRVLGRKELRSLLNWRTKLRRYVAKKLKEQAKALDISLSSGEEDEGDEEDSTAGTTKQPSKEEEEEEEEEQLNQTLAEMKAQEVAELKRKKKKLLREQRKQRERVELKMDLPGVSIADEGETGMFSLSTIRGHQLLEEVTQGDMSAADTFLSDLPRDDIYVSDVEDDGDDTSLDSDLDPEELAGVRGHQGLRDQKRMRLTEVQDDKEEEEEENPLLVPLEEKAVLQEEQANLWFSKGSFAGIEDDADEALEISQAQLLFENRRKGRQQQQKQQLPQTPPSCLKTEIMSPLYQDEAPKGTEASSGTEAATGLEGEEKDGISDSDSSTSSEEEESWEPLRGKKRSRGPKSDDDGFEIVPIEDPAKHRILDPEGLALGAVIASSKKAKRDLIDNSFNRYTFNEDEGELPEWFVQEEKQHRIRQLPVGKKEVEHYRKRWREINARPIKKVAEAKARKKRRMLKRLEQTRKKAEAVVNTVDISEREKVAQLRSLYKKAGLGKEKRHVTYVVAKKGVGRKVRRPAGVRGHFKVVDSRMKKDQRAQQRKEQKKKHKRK
inactive: [1] 0.022 | [2] -0.051 | [3] -0.007 | [4] -0.003 | [5] 0.083

ENO1 isoform 2 (UniProt P06733)
UniProt P06733, sequence (P06733 whole entry, looked up): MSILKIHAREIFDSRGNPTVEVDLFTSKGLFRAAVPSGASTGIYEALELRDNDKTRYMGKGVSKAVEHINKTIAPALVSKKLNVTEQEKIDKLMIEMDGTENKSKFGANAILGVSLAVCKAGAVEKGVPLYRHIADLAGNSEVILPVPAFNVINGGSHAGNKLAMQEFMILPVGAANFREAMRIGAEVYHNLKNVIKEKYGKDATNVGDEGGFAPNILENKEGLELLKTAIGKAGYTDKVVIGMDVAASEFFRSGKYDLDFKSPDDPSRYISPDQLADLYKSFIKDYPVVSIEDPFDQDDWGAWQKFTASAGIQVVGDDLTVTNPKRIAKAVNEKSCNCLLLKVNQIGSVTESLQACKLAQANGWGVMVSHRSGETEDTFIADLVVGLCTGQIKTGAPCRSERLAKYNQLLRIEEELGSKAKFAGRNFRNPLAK
inactive: [1] 0.068 | [2] -0.145 | [3] 0.033 | [4] -0.062 | [5] -0.143

FARSA (UniProt Q9Y285)
inactive: [1] 0.028 | [2] 0.171 | [3] -0.003 | [4] -0.028 | [5] -0.009

GAPVD1 (UniProt Q14C86)
inactive: [1] 0.036 | [2] -0.067

FAM83D (UniProt Q9H4H8)
inactive: [1] -0.021 | [2] 0.023 | [3] 0.035 | [4] -0.02 | [5] -0.006

GABPB1 isoform 3 (UniProt Q06547)
inactive: [1] 0.039 | [2] 0.052 | [3] -0.017 | [4] -0.024 | [5] -0.025

FYB1 isoform 3 (UniProt O15117)
inactive: [1] 0.011 | [2] 0.039 | [3] 0.095 | [4] 0.008 | [5] 0.051

ESRRA (UniProt P11474)
UniProt P11474, sequence (P11474 whole entry, looked up): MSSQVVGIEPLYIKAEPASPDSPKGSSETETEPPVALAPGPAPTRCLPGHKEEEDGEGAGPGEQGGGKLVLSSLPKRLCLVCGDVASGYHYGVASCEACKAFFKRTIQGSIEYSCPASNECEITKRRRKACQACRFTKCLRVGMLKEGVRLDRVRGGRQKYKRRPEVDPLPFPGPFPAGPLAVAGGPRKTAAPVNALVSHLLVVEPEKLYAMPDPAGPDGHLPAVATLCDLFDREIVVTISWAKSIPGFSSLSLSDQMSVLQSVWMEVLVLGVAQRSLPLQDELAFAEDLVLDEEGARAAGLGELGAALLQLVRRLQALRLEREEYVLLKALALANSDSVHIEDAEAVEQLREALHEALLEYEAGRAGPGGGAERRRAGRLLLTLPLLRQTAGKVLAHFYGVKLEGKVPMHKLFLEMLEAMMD
inactive: [1] 0.204 | [2] -0.018 | [3] 0.029 | [4] 0.046 | [5] 0.264

GCN1 (UniProt Q92616)
inactive: [1] -0.046 | [2] 0.003 | [3] 0.019 | [4] 0.035 | [5] 0.063

GDPD1 (UniProt Q8N9F7)
UniProt Q8N9F7, sequence (Q8N9F7 whole entry, looked up): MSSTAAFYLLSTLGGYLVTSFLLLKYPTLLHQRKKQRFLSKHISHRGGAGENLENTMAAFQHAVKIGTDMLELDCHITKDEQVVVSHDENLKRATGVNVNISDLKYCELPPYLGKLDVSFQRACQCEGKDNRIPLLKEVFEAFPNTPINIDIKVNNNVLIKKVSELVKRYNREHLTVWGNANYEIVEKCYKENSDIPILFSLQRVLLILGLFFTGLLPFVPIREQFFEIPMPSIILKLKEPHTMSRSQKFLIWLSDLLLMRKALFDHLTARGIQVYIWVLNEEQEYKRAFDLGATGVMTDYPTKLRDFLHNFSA
inactive: [1] -0.047 | [2] 0.018 | [3] 0.117 | [4] 0.024 | [5] -0.036

GAMT (UniProt Q14353)
inactive: [1] -0.025 | [2] -0.083 | [3] -0.002 | [4] 0.114 | [5] 0.005

DTWD1 (UniProt Q8N5C7)
inactive: [1] -0.003 | [2] 0.075 | [3] -0.004 | [4] 0.039 | [5] 0.095

ENGASE (UniProt Q8NFI3)
inactive: [1] 0.042 | [2] 0.017 | [3] 0.038 | [4] 0.017 | [5] -0.023

FBXO22 (UniProt Q8NEZ5)
UniProt Q8NEZ5, sequence (Q8NEZ5 whole entry, looked up): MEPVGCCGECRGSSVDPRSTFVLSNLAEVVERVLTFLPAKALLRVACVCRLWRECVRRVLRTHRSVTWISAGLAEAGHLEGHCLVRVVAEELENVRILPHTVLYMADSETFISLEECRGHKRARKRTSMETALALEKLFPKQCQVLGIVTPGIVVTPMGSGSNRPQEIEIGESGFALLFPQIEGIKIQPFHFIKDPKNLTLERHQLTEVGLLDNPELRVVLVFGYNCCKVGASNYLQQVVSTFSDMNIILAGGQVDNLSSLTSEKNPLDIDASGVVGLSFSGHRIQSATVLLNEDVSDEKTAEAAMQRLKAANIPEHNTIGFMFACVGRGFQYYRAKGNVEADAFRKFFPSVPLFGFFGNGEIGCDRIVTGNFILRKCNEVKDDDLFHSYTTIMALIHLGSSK
inactive: [1] -0.007 | [2] -0.004 | [3] 0.03 | [4] 0.02 | [5] 0.083

FAM98A (UniProt Q8NCA5)
inactive: [1] 0.017 | [2] 0.002 | [3] -0.048 | [4] 0.016 | [5] 0.02

EIF2B4 (UniProt Q9UI10)
UniProt Q9UI10, sequence (Q9UI10 whole entry, looked up): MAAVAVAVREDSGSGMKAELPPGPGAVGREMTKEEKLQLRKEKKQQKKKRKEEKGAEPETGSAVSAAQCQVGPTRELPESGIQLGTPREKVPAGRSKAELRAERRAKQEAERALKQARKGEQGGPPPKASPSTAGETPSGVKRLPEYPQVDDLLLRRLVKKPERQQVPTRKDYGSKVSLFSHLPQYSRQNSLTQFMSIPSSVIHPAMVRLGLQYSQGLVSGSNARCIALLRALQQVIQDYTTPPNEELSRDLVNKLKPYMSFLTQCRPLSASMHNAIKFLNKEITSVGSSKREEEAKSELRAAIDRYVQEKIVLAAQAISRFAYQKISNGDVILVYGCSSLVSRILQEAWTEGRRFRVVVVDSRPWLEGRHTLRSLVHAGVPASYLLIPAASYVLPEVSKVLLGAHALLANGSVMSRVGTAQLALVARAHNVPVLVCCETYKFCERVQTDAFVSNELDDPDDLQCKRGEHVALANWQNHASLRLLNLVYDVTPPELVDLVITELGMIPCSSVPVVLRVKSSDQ
inactive: [1] 0.028 | [2] 0.079 | [3] -0.005 | [4] -0.224

EP300 (UniProt Q09472)
inactive: [1] -0.048 | [2] -0.013 | [3] 0.025 | [4] 0.005 | [5] -0.016

ENO2 (UniProt P09104)
inactive: [1] 0.019 | [2] -0.122 | [3] 0.037 | [4] -0.009 | [5] -0.153
